Out of some 330,000 compounds screened, about 5,800 (1.8%) were called active. The entries come from a sample that favours actives as a whole. A number with no mark means an inactive call.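 The calls were made as follows: active = inhibition above about 50% at the single tested dose (limit read from the data); inactive = the rest.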
molecular target: Sentrin-specific protease 6 (Homo sapiens) (UniProt Q9GZR1); assay: SENP6 protease inhibitors, primary screen, biochemical, luminescence, uHTS (AID 2599); details: Recombinant SENP6 catalytic domain, aminoluciferin luminescence; at 10 µM; hits give high values;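 also: plate controls were DMSO wells with enzyme for no effect and DMSO wells lacking enzyme for full effect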
Sequence (Q9GZR1 628-1112 limits assumed): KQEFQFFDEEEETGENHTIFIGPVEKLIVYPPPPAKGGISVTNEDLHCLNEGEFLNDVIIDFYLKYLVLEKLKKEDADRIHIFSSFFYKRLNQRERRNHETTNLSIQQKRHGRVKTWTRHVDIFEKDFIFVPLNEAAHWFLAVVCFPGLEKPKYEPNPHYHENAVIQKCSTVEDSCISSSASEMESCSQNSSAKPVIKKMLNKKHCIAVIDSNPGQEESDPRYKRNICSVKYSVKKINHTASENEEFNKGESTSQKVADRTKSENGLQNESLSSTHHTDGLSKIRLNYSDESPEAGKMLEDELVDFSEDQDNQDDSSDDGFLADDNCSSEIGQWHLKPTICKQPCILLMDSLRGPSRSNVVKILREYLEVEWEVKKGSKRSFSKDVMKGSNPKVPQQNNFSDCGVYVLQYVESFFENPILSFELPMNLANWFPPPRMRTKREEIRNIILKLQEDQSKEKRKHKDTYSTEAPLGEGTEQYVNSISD

Structure (SMILES) | inhibition
Oc1ccc(Br)cc1C=Nc1ccc2[nH]ncc2c1 | 55.4% (active)
Fc1ccc2nc(Nc3nc4c(s3)CCCC4)sc2c1 | 34.4%
C=C(C)CSc1nc(N)c2c3c(sc2n1)CCC3 | 1.28%
COc1ccccc1N1CCN(C(=O)CCS(=O)(=O)c2ccc3c(c2)NC(=O)C(C)S3)CC1 (configuration not stated) | 4.9%
CCCn1c(CCNc2nc(-c3ccc(OC)cc3)cs2)nc2ccccc21 | 1.04%
CC(NC(=O)COC(=O)c1ccc2c(c1)OCO2)c1ccccc1 (configuration not stated) | -2.95%
O=C(Nc1ccccc1)c1ccc2c(c1)OCCCO2 | 86.7% (active)
CSCCC(Nc1ccc(S(=O)(=O)N2CCOCC2)cc1[N+](=O)[O-])C(=O)OCC(=O)N(C(C)C)C(C)C (configuration not stated) | -3.58%
O=S(=O)(c1cnccc1N1CCN(/N=C/c2ccc(Br)cc2)CC1)N1CCCCC1 | -13.3%
CC(OC(=O)CCc1nc(=O)c2ccccc2n1C)C(=O)NCc1ccc2c(c1)OCO2 (configuration not stated) | -15.7%
Cc1cc(N=Nc2ccc3ccccc3c2)ccc1O | 98% (active)
COCCCNC(=O)CN1CCN(Cc2ccccc2Cl)C1=O | -5.23%
Cc1cccc(Nc2nc(-c3ccccc3)cs2)n1 | 93.1% (active)
Cc1ccc2cccc(S(=O)(=O)N3CCN(c4ccccc4F)CC3)c2n1 | -3.25%
COc1ccc2oc(C(=O)NCC(Cc3ccccc3)N(C)C)c(C)c2c1 (configuration not stated) | -20.2%
CS(=O)(=O)c1ccc2nc(NC(=O)c3ccc(Cl)nc3)sc2c1 | 0.381%
CC(C)C(=O)NCc1cc(-c2ccc(Cl)cc2)no1 | -26.7%
Cc1[nH]n(C)c(=O)c1N=Nc1ccc(S(C)(=O)=O)cc1 | -4.33%
CC1(C)CC(=O)C=C(NCc2ccncc2)C1 | 11.9%
COc1cc(C(=O)OC2CCOC2=O)c([N+](=O)[O-])cc1OC (configuration not stated) | -15.4%
CCC(NC(=O)c1cc(COc2ccc(F)c(F)c2)on1)c1ccncc1 (configuration not stated) | 12.2%
O=C(Nc1ccccc1Cl)Nc1cccc2cccnc12 | 58.1% (active)
COc1ccc(N2CCN(CCCNC(=O)C3CCN(S(=O)(=O)N4CCOCC4)CC3)CC2)cc1 | 8.09%
COc1ccc(S(=O)(=O)NCC(=O)NC2CC2)cc1OC | -8.69%
COc1ccccc1NC(=O)c1c(Br)cnn1C | -0.608%
O=C(/C=C/c1ccco1)NC(=S)Nc1ccccc1Br | 6.12%
COc1cccc(N2CC(NC(=O)c3ccc4ccccc4c3)CC2=O)c1 (configuration not stated) | -9.84%
